# High-throughput results deposited in PubChem by The Scripps Research Institute Molecular Screening Center.
# hgDAF12 agonist – H. glycines DAF-12 receptor agonists, primary screen, cell-based, luminescence, HEK293, GAL4 fusion, UAS-luciferase; Nuclear hormone receptor DAF-12 (Heterodera glycines), GAL4 fusion; 370,000 compounds, 1.8% hits; activation, % at 6.8 µM; HEK293 GAL4-hgDAF12 UAS-luciferase reporter, agonist luminescence; normalized to butyrate control;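 active = activation above a cutoff set at the mean of all screened compounds plus 3 SD, cut at about 10% in these data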;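 also: 0% = DMSO wells and 100% = sodium butyrate wells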
# DAX1 inh-1 – DAX1 (NR0B1) inhibitors on StAR promoter, primary screen, cell-based, luminescence, SF-1 (NR5A1), full-length DAX-1; 370,000 compounds, 1.1% hits; inhibition, % at 6.8 µM; HEK293T StAR-luciferase reporter, SF-1/DAX-1 repression relief;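 active = inhibition above the mean over all tested compounds plus 3 SD, cut at about 3.6% in these data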;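 also: 0% = DAX-1 cells with DMSO and 100% = cells lacking DAX-1 with DMSO; higher inhibition means more luminescence from relief of DAX-1 repression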
# hcDAF-12 act – H. contortus DAF-12 nuclear receptor activators, primary screen, cell-based, luminescence, HEK293, lit1-tk-luc reporter; HEK293 hcDAF-12 lit1-tk-luc reporter; 0% DMSO, 100% Δ7-dafachronic acid; activation, % at 6.8 µM; 370,000 compounds, 1.4% hits; AID 652067, 2013;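 active = activation above the mean of all tested compounds plus 3 SD, cut at about 5.5% in these data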;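 also: 100% = response to 3 µM Δ7-dafachronic acid high control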
# DAX1 inh-2 – DAX1 (NR0B1) inhibitors, primary screen, cell-based, HEK293, Gal4-DAX1, luciferase luminescence. Nuclear receptor subfamily 0 group B member 1 (Homo sapiens), P51843. HEK293 Gal4-DAX1 luciferase reporter. inhibition, % at 6.75 µM. 340,000 compounds, 0.99% hits. AID 504766, 2011;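 active = inhibition above the mean over all tested compounds plus 3 SD, cut at about 4.2% in these data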;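 also: 0% = DAX1-transfected cells with DMSO and 100% = empty-vector control cells with DMSO; inhibition shows as a rise in luminescence from relieved DAX1 repression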
# Target sequence (P51843 207-470 limits assumed): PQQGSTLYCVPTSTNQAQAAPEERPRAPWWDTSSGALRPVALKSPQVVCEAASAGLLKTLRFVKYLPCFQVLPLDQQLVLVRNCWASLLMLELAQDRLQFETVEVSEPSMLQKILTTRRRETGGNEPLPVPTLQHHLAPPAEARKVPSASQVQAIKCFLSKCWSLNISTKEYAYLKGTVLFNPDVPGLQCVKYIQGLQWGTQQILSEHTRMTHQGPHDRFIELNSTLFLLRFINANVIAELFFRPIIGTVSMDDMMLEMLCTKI
# ssDAF-12 act – S. stercoralis DAF-12 nuclear receptor activators, primary screen, cell-based, luminescence, HEK293, GRIP1 co-expression, lit1-tk-luc; activation, % at 6.8 µM; 370,000 compounds, 1% hits; HEK293 ssDAF-12/GRIP1 lit1-tk-luc reporter; % of 3 µM dafachronic acid response; Nuclear hormone receptor DAF-12 (Strongyloides stercoralis);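 active = activation above the mean over all tested compounds plus 3 SD, cut at about 0.9% in these data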;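 also: 0% = DMSO-only wells and 100% = 3 µM delta7-dafachronic acid wells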
# Starred values were filed as active, the others as inactive; . = no result given. Sampled rows, rich in hits. Any-hit rate of the full collection: about 4.1%.
SMILES,hgDAF12 agonist,DAX1 inh-1,hcDAF-12 act,DAX1 inh-2,ssDAF-12 act
O=C(Nc1ccc2c(c1)OCO2)c1ccc(CO)cc1,7.9,4.2*,3.0,0.6,0.2
COc1ccc(NC(=O)N2CCCCC2c2cccnc2)cc1 (configuration not stated),11.0*,0.6,5.6*,0.0,-0.2
Cc1c[nH]c2cccc(-c3ccc(Cl)cc3Cl)c12,1.8,0.0,-2.5,.,-0.8
COc1cccc(/C=N\N2CCN(c3ccc(C)cc3)CC2)c1O,1.0,-0.2,-2.2,.,-1.1
O=C(NCc1ccccc1)C1(C(=O)C2CC2)CC(c2ccccn2)=NO1 (configuration not stated),1.5,0.8,1.3,.,-0.3
Cc1ccc(-c2nc3ccccc3o2)cc1NC(=S)NC(=O)c1cccs1,11.1*,0.4,0.8,2.2,0.1
Clc1ccc(Nc2nc3cccnc3s2)cc1,11.1*,1.4,3.8,1.8,-0.5
COC(=O)CCCn1cc(CN2CC=CS2(=O)=O)nn1,3.9,-0.2,-0.5,.,-0.6
C/C(=N\NC(=O)C1CCCC1)c1ccc(Cl)c(Cl)c1,1.7,1.0,1.6,1.0,-0.7
O=C(Cc1c[nH]c2ccccc12)Nc1ccc(Nc2ccncc2)cc1,-1.8,0.1,6.0*,.,0.3
COc1ccc(F)c(CN(C)CC2CCCN(CCc3ccc(F)cc3)C2)c1 (configuration not stated),0.1,0.4,0.1,4.5*,-1.0
O=C1CCCCCN1CP(=O)(O)CN1CCCCCC1=O,13.1*,0.1,-1.1,2.8,-0.5
CS(=O)(=O)N(CC(=O)Nc1ccccc1-c1ccccc1)c1ccccc1,-1.3,-0.3,0.2,0.2,-0.5
Cc1cccc(C)c1NC(=O)C(c1ccccc1OC(F)(F)F)N1CCN(C)CC1 (configuration not stated),-1.9,0.2,-0.4,.,-0.9
CCOC(=O)Cc1csc(NC(=O)c2cnc3sc(C)cn3c2=O)n1,6.4,1.1,6.3*,1.0,-0.2
CCOn1c(=O)c(-c2ccc(F)cc2)[n+]([O-])c2ccccc21,-2.2,0.3,0.6,4.8*,-1.1
CC(=O)Nc1ccc(NC(=O)CCCc2c[nH]c3ccccc23)cc1,-1.3,0.0,0.0,5.0*,-1.1
O=C(Nc1ccc(-c2nc3ccccc3o2)cc1)c1ccc2c(c1)OCO2,-2.5,-0.1,-0.4,-0.4,-1.5
O=C(Nc1ccc(OC(F)(F)F)cc1)Nc1c(-c2ccc(C(F)(F)F)cc2)nc2ncccn12,0.0,0.9,-0.1,.,-0.5
O=C(O)c1cccc(COc2ccccc2Cl)c1,6.8,4.5*,3.6,-5.8,0.0
COc1ccc(C(=O)CSc2ccc(-c3ccccc3)nn2)cc1,-0.6,0.5,-0.7,4.6*,-0.7
Cc1cccc(/C=c2\s/c(=C\C(=O)C(C)(C)C)[nH]c2=O)c1,1.0,-0.5,0.9,1.0,-1.5
CCCCN1C(=O)c2ccccc2C1C(=O)NC1CCCC1 (configuration not stated),0.1,0.8,-2.2,-0.4,-1.6
C=CCn1c(C)cc(C(=O)COc2nncc3ccccc23)c1C,13.1*,1.5,0.6,0.7,0.1
COc1ccc(CSc2nnc(SCC(=O)Nc3ccccc3-c3ccccc3)s2)cc1,-2.2,-2.5,-3.6,.,-1.9
COCCOc1ccc(C(F)(F)F)cc1NC(=O)CN1C(=O)NC(C)(c2ccc3c(c2)OCO3)C1=O (configuration not stated),-3.8,-1.3,-2.0,7.6*,-1.0
C(=NN1CCCCCC1)c1ccccc1,2.6,1.6,1.1,0.3,-1.0
COC(=O)C1CCN(C(=O)COC(=O)c2ccc(=O)n(Cc3ccccc3)n2)CC1,0.9,2.0,-0.1,0.2,-1.4
CC(CNC(=O)COC(=O)c1cccs1)c1ccccc1 (configuration not stated),1.4,-1.7,-0.4,0.8,-1.4
